Reference: PubChem BioAssay (Tox21)
Records with an inconclusive call do not appear. Entries that show only a call come without a potency. The source made the active and inactive calls. Unless noted, calls come from the whole dose curve; as a rule, active = well fitted curve in the direction sought with a large enough effect in the repeat runs; inconclusive = weak or mixed curves; inactive = no such curve, though single readings can be large; an effect the other way counts as inactive or inconclusive.

What was measured:
[1] = A CellTox Green Cytotoxicity Assay to monitor cytotoxicity in HepG2 cells - 0 hour (AID 1224882); note: nearly all actives have a fitted effect of over 35% in size
Outline: (§1)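 Cells and non-lytic dye reagent are dispensed together (600 HepG2 cells/well) and incubated 5 h before DMSO compound transfer. Kinetic fluorescence is then recorded in the same wells during 40 h at 37 C.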

[2] = A CellTox Green Cytotoxicity Assay to monitor cytotoxicity in HepG2 cells - 32 hour (AID 1224883); note: nearly all actives have a fitted effect of over 50% in size; note: potency is the fitted concentration of half-maximal effect
Outline: as §1

[3] = A CellTox Green Cytotoxicity Assay to monitor cytotoxicity in HEK293 cells - 8 hour (AID 1224884); note: nearly all actives have a fitted effect of over 35% in size
Outline: (§2)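 Cells (HEK293, 600/well) and dye reagent are dispensed together. After 5 h at 37 C, 23 nL compound is pinned in. Plates stay at 37 C for 40 h with fluorescence read at 0h, 8h, 16h, 24h, 32h and 40h.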

[4] = qHTS RealTime-Glo MT Cell Viability Assay in HepG2 cells - 16 hour (AID 1224885); note: nearly all actives have a fitted effect of over 50% in size; note: potency is the fitted concentration of half-maximal effect
Outline: (§3)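 Tox21 10K library screened in qHTS format on HepG2 cells carrying RealTime-Glo reagents. Compounds were added after a 5 h preincubation, and the luminescent signal from continuous culture was measured repeatedly during 40 h treatment.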

[5] = qHTS RealTime-Glo MT Cell Viability Assay in HEK293 cells - 24 hour (AID 1224886); note: nearly all actives have a fitted effect of over 50% in size; note: potency is the fitted concentration of half-maximal effect
Outline: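 Luminescence generated by NanoLuc from substrate produced by living HEK293 cells served as the viability signal. Each value reflects the reading at its stated time point during continuous 40 h compound exposure at 37 C.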

[6] = qHTS RealTime-Glo MT Cell Viability Assay in HEK293 cells - 8 hour (AID 1224887); note: nearly all actives have a fitted effect of over 50% in size; note: potency is the fitted concentration of half-maximal effect
Outline: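 Real-time viability in HEK293: signal arises when living cells convert a prosubstrate for NanoLuc in the medium, so luminescence tracks viable cell number. Compound (23 nL, DMSO) added 5 h post-seeding; kinetic reads at 0–40 h, 37 C.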

[7] = A CellTox Green Cytotoxicity Assay to monitor cytotoxicity in HEK293 cells - 16 hour (AID 1224888); note: nearly all actives have a fitted effect of over 35% in size
Outline: as §2

[8] = qHTS RealTime-Glo MT Cell Viability Assay in HepG2 cells - 0 hour (AID 1224889); note: nearly all actives have a fitted effect of over 50% in size
Outline: as §3

[9] = A CellTox Green Cytotoxicity Assay to monitor cytotoxicity in HepG2 cells - 8 hour (AID 1224890); note: nearly all actives have a fitted effect of over 45% in size
Outline: as §1

[10] = qHTS assay to identify small molecule antagonists of the estrogen receptor alpha (ER-alpha) signaling pathway using the BG1 cell line in the presence of 0.1 nM 17-beta-estradiol - cell viability counter screen (AID 1259241); note: nearly all actives have a fitted effect of over 40% in size; note: potency is the fitted concentration of half-maximal effect
Outline: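 Viability in VM7Luc4E2 cells after 22 hr compound exposure under 0.1 nM 17beta-estradiol stimulation, by CellTiter-Fluor.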

[11] = qHTS assay to identify small molecule antagonists of the androgen receptor (AR) signaling pathway using the MDA cell line in the presence of 0.5 nM R1881 - cell viability counter screen (AID 1259242); note: nearly all actives have a fitted effect of over 45% in size
Outline: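 Steps: plate MDA-kb2 cells, rest 5 hr at 37C without CO2; pin in compounds in DMSO; add R1881 to 0.5 nM final; incubate 16 hr; add CellTiter-Fluor, 30 min; read fluorescence.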

[12] = molecular target: Androgen receptor (Homo sapiens) (UniProt P10275); test: qHTS assay to identify small molecule antagonists of the androgen receptor (AR) signaling pathway using the MDA cell line in the presence of 0.5 nM R1881 (AID 1259243); note: nearly all actives have a fitted effect of over 50% in size; note: potency is the fitted concentration of half-maximal effect
Androgen receptor (Homo sapiens), sequence (P10275 whole entry, looked up): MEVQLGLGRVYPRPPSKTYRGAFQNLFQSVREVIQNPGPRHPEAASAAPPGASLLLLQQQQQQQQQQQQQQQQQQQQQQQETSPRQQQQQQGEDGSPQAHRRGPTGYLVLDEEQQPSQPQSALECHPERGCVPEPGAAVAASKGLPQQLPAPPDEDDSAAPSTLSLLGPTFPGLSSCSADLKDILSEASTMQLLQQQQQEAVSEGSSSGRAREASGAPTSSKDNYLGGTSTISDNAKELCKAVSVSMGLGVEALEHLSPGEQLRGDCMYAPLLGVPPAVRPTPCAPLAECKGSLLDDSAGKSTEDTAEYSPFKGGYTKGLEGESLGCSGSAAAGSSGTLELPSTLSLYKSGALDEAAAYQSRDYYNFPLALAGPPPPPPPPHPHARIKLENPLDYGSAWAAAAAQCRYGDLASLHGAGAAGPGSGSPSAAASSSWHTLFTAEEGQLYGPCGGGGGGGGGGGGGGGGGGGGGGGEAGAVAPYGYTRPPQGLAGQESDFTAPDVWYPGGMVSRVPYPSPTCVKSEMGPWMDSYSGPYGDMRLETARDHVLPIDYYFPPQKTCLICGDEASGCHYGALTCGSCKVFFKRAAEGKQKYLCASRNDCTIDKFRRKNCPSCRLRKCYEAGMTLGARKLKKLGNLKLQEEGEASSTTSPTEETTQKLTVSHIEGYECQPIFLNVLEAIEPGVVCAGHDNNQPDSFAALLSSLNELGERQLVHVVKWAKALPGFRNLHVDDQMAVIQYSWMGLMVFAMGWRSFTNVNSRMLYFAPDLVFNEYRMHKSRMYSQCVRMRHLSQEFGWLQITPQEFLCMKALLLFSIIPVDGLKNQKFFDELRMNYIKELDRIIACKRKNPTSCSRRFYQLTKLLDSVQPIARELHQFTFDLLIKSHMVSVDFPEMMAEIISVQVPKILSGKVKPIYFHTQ
Outline: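 Stably transfected MDA-kb2 cells express luciferase from an MMTV promoter bearing both AR and GR response elements. Compounds plus 0.5 nM R1881 (final) were incubated 16 hr at 37C without CO2, then luminescence measured.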

[13] = molecular target: Estrogen receptor (Homo sapiens) (UniProt P03372); test: qHTS assay to identify small molecule antagonists of the estrogen receptor alpha (ER-alpha) signaling pathway using the BG1 cell line in the presence of 0.1 nM 17-beta-estradiol (AID 1259244); note: nearly all actives have a fitted effect of over 50% in size; note: potency is the fitted concentration of half-maximal effect
Estrogen receptor (Homo sapiens), sequence (P03372 whole entry, looked up): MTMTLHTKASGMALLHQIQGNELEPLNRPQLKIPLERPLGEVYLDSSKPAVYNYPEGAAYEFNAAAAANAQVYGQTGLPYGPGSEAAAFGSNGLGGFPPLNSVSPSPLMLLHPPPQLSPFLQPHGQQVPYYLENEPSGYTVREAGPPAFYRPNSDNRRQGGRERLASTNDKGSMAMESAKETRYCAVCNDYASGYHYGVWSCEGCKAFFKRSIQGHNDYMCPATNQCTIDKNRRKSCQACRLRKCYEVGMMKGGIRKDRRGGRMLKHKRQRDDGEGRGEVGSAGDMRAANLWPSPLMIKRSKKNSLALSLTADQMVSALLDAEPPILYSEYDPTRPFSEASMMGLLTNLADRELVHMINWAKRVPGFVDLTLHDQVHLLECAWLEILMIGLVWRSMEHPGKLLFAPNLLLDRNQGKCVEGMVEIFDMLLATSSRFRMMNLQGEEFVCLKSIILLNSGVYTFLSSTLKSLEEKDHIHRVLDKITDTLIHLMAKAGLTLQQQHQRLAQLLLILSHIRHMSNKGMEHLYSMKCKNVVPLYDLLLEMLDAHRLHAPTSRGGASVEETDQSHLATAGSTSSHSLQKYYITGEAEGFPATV
Outline: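 Antagonist mode: compounds in DMSO are pinned onto VM7Luc4E2 reporter cells, 0.1 nM final 17beta-estradiol is added, and after 22 h at 37C luciferase luminescence is measured with ONE-Glo.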

[14] = qHTS assay to identify small molecule HDAC inhibitors (AID 1259364); note: potency is the fitted concentration of half-maximal effect;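 note: wild-type HCT-116 cells with endogenous class I/II HDAC activity; nearly all actives have a fitted effect of over 45% in size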
Outline: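 Cells (HCT-116, wild type) are seeded at 1,500 per well, incubated overnight, treated with compound in DMSO for 2 hr, then developed with HDAC-Glo I/II reagent for 30 min at room temperature.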

[15] = qHTS assay to identify small molecule HDAC inhibitors - cell viability counter screen (AID 1259365)
Outline: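 Cytotoxicity was gauged in wild-type HCT-116 cells after a brief 2hr treatment with DMSO-dissolved compounds at 37C and 5% CO2, using CellTiter-Glo luminescence developed for 30min at room temperature.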

[16] = qHTS assay to identify small molecule antagonists of the sonic hedgehog signaling (Shh) pathway - cell viability counter screen (AID 1259367); note: nearly all actives have a fitted effect of over 55% in size; note: potency is the fitted concentration of half-maximal effect
Outline: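 Conditioned medium drove Shh signaling in 3T3 Gli1-Luc cells exposed to compounds at 37C and 5% CO2. Viability was determined from CellTiter-Fluor fluorescence, with reagent incubated 1 hr after 23 hr of treatment.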

[17] = qHTS assay to identify small molecule agonists of the sonic hedgehog signaling (Shh) pathway (AID 1259368; calls by dose curve; note: nearly all actives have a fitted effect of over 15% in size; note: potency is the fitted concentration of half-maximal effect)
Outline: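 Cells of a mouse NIH/3T3 clone stably expressing luciferase under the Gli1 transcriptional response element are exposed to test chemicals for 24 hr at 37 C. Pathway activation is detected as a rise in luminescence.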

[18] = A CellTox Green Cytotoxicity Assay to monitor cytotoxicity in HEK293 cells - 32 hour (AID 1224881); note: nearly all actives have a fitted effect of over 40% in size
Outline: as §2

[19] = qHTS assay to identify small molecule phospholipidosis (PLD) inducers (AID 1259344; active = well fitted curve in the direction sought with a large enough effect; an effect the other way counts as inactive or inconclusive)
Outline: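 After 4 h attachment on collagen I, HepG2 cells were dosed with compound alongside LipidTOX Red, kept 24 h at 37 C, fixed, and imaged for lamellar phospholipid pits.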

[20] = qHTS assay to identify small molecule agonists of the sonic hedgehog signaling (Shh) pathway - cell viability counter screen (AID 1259366); note: nearly all actives have a fitted effect of over 50% in size; note: potency is the fitted concentration of half-maximal effect
Outline: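 Stable Gli1-Luc NIH/3T3 clone, 2,000 cells/well. Compound exposure 24hr at 37C. Read-out: CellTiter-Fluor fluorescence.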

SMILES: O=[N+]([O-])c1cc(Cl)ccc1Cl
- Potency [1]: inactive
- Potency [2]: inactive
- Potency [3]: inactive
- Potency [4]: inactive
- Potency [5]: inactive
- Potency [6]: inactive
- Potency [7]: inactive
- Potency [8]: inactive
- Potency [9]: inactive
- Potency [10]: inactive
- Potency [11]: inactive
- Potency [12]: inactive
- Potency [13]: inactive
- Potency [14]: inactive
- Potency [15]: inactive
- Potency [16]: inactive
- Potency [17]: inactive

SMILES: CC1(C)C(/C=C(\Cl)C(F)(F)F)C1C(=O)OC(C#N)c1cccc(Oc2ccccc2)c1 (configuration not stated)
- Potency [18]: inactive
- Potency [2]: inactive
- Potency [3]: inactive
- Potency [4]: inactive
- Potency [7]: inactive
- Potency [8]: inactive
- Potency [9]: inactive
- Potency [10]: inactive
- Potency [11]: inactive
- Potency [14]: inactive
- Potency [15]: inactive
- Potency [16]: inactive
- Potency [17]: inactive

SMILES: COc1ccc(OC)c(CC(C)N)c1 (configuration not stated)
- Potency [18]: inactive
- Potency [2]: inactive
- Potency [3]: inactive
- Potency [4]: inactive
- Potency [5]: inactive
- Potency [6]: inactive
- Potency [7]: inactive
- Potency [8]: inactive
- Potency [9]: inactive
- Potency [10]: inactive
- Potency [11]: inactive
- Potency [13]: inactive
- Potency [19]: inactive
- Potency [14]: inactive
- Potency [15]: inactive
- Potency [20]: inactive
- Potency [16]: inactive
- Potency [17]: inactive

SMILES: c1ccc2c(c1)[nH]c1cnccc12
- Potency [18]: inactive
- Potency [2]: inactive
- Potency [4]: inactive
- Potency [5]: inactive
- Potency [6]: inactive
- Potency [7]: inactive
- Potency [8]: inactive
- Potency [9]: inactive
- Potency [10]: inactive
- Potency [11]: inactive
- Potency [13]: inactive
- Potency [14]: inactive
- Potency [15]: inactive
- Potency [20]: inactive
- Potency [16]: inactive
- Potency [17]: inactive

SMILES: COc1cccc(C(=O)CCN[C@@H](C)[C@H](O)c2ccccc2)c1
- Potency [6]: inactive
- Potency [8]: inactive
- Potency [9]: inactive
- Potency [10]: inactive
- Potency [12]: 29.8 µM (active)
- Potency [14]: inactive
- Potency [15]: inactive
- Potency [17]: inactive

SMILES: ClC1=C(Cl)[C@]2(Cl)[C@H]3[C@H]([C@H]4C=C[C@H]3C4)[C@@]1(Cl)C2(Cl)Cl
- Potency [1]: inactive
- Potency [2]: inactive
- Potency [3]: inactive
- Potency [4]: inactive
- Potency [5]: inactive
- Potency [6]: inactive
- Potency [7]: inactive
- Potency [8]: inactive
- Potency [9]: inactive
- Potency [10]: inactive
- Potency [11]: inactive
- Potency [13]: inactive
- Potency [14]: inactive
- Potency [15]: inactive
- Potency [20]: inactive
- Potency [16]: inactive
- Potency [17]: inactive

SMILES: Nc1ccc(Sc2ccc(N)cc2)cc1
- Potency [1]: inactive
- Potency [2]: 4.36 µM (active)
- Potency [4]: inactive
- Potency [5]: inactive
- Potency [6]: inactive
- Potency [8]: inactive
- Potency [10]: inactive
- Potency [11]: inactive
- Potency [19]: inactive
- Potency [14]: inactive
- Potency [15]: inactive
- Potency [16]: inactive
- Potency [17]: inactive

SMILES: CCOC(=O)CC(=O)CCl
- Potency [1]: inactive
- Potency [2]: inactive
- Potency [3]: inactive
- Potency [4]: inactive
- Potency [5]: 43.6 µM (active)
- Potency [7]: inactive
- Potency [8]: inactive
- Potency [9]: inactive
- Potency [10]: inactive
- Potency [11]: inactive
- Potency [12]: 30.6 µM (active)
- Potency [13]: inactive
- Potency [14]: inactive
- Potency [15]: inactive
- Potency [20]: inactive
- Potency [16]: inactive
- Potency [17]: inactive

SMILES: CN(C)c1ccc(N=Nc2ccccc2)cc1
- Potency [2]: inactive
- Potency [8]: inactive
- Potency [9]: inactive
- Potency [10]: 54.5 µM (active)
- Potency [14]: 4.33 µM (active)
- Potency [15]: inactive
- Potency [20]: 27.3 µM (active)
- Potency [17]: 1.72 µM (active)

SMILES: O=C(O)COc1nc(Cl)c(Cl)cc1Cl
- Potency [4]: inactive
- Potency [5]: inactive
- Potency [6]: inactive
- Potency [8]: inactive
- Potency [10]: inactive
- Potency [11]: inactive
- Potency [13]: inactive
- Potency [14]: inactive
- Potency [15]: inactive
- Potency [16]: inactive

SMILES: Clc1ccc(C(Cl)(Cl)Cl)c(Cl)c1
- Potency [1]: inactive
- Potency [4]: inactive
- Potency [6]: inactive
- Potency [8]: inactive
- Potency [9]: inactive
- Potency [10]: inactive
- Potency [11]: inactive
- Potency [14]: inactive
- Potency [15]: inactive
- Potency [16]: inactive
- Potency [17]: inactive

SMILES: Oc1c(Cl)c(Cl)cc(Cl)c1Cl
- Potency [2]: inactive
- Potency [3]: inactive
- Potency [4]: inactive
- Potency [5]: 47.6 µM (active)
- Potency [8]: inactive
- Potency [9]: inactive
- Potency [10]: inactive
- Potency [12]: 66.7 µM (active)
- Potency [15]: inactive
- Potency [20]: inactive
- Potency [16]: inactive
- Potency [17]: inactive

SMILES: Clc1ccc(-c2ccccc2)cc1
- Potency [2]: inactive
- Potency [3]: inactive
- Potency [5]: inactive
- Potency [6]: inactive
- Potency [7]: inactive
- Potency [8]: inactive
- Potency [9]: inactive
- Potency [10]: inactive
- Potency [11]: inactive
- Potency [13]: inactive
- Potency [15]: inactive
- Potency [20]: inactive
- Potency [16]: inactive
- Potency [17]: inactive

SMILES: Clc1ccc(Oc2ccccc2)cc1
- Potency [1]: inactive
- Potency [2]: inactive
- Potency [4]: inactive
- Potency [6]: inactive
- Potency [7]: inactive
- Potency [8]: inactive
- Potency [9]: inactive
- Potency [10]: inactive
- Potency [11]: inactive
- Potency [12]: inactive
- Potency [13]: inactive
- Potency [14]: inactive
- Potency [15]: inactive
- Potency [20]: inactive
- Potency [16]: inactive
- Potency [17]: inactive

SMILES: CC(=O)[O-].CC(=O)[O-].O.O.[Cd+2]
- Potency [1]: inactive
- Potency [2]: 27.2 µM (active)
- Potency [3]: inactive
- Potency [7]: inactive
- Potency [8]: inactive
- Potency [9]: inactive
- Potency [11]: inactive
- Potency [14]: inactive
- Potency [15]: inactive
- Potency [20]: 3.8 µM (active)
- Potency [16]: 8.51 µM (active)
- Potency [17]: inactive

SMILES: CCCN(CC)CC1COC2(CCC(C(C)(C)C)CC2)O1 (configuration not stated)
- Potency [1]: inactive
- Potency [2]: inactive
- Potency [4]: inactive
- Potency [5]: inactive
- Potency [6]: inactive
- Potency [7]: inactive
- Potency [8]: inactive
- Potency [9]: inactive
- Potency [10]: inactive
- Potency [11]: inactive
- Potency [13]: inactive
- Potency [14]: inactive
- Potency [15]: inactive
- Potency [20]: inactive
- Potency [16]: inactive
- Potency [17]: inactive

SMILES: CCOP(=S)(OCC)OC(Cl)C(Cl)(Cl)Cl (configuration not stated)
- Potency [1]: inactive
- Potency [2]: inactive
- Potency [3]: inactive
- Potency [4]: inactive
- Potency [5]: inactive
- Potency [6]: inactive
- Potency [7]: inactive
- Potency [8]: inactive
- Potency [9]: inactive
- Potency [10]: inactive
- Potency [11]: inactive
- Potency [14]: inactive
- Potency [15]: inactive
- Potency [20]: inactive
- Potency [16]: inactive
- Potency [17]: inactive

SMILES: CC(C)(c1ccc(O)c(-c2ccccc2)c1)c1ccc(O)c(-c2ccccc2)c1
- Potency [2]: 49 µM (active)
- Potency [4]: 49 µM (active)
- Potency [5]: 21.9 µM (active)
- Potency [6]: 21.9 µM (active)
- Potency [8]: inactive
- Potency [12]: 30.6 µM (active)
- Potency [13]: 48.6 µM (active)
- Potency [20]: 15.4 µM (active)
